# According to PubChem BioAssay (NCATS):
# Several values for one entry are separate records, joined by “and”; a condition that tells them apart may be missing. Identical values can stand only once. Results filed as inconclusive are left out. Activity calls are given as the source filed them. Unless noted, calls come from the whole dose curve.
# Target: Glucocorticoid receptor (Homo sapiens) (UniProt P04150)
# Assay: qHTS assay for small molecule antagonists of glucocorticoid receptor signaling (AID 588533; active = well fitted inhibition curve with a large enough effect in the signal ratio, with a control signal flat, not every such curve was filed as active; the % refers to the signal ratio;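 note: cells stimulated with 2 nM dexamethasone as agonist; % is set by controls: 0 for no effect and ±100 for the full control effect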)
# Details: HeLa MMTV-bla, GRE beta-lactamase ratio, antagonist mode, 18 h; series mostly up to 76.8 µM; activity change, negative = inhibition: at the top concentration
# Outline: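 Antagonist-mode qHTS: compound titrations added to GRE-bla HeLa cells, then dexamethasone 2 nM final; 18 h, 37 C. CCF4 FRET fluorescence normalized to dexamethasone and DMSO; IC50 from Hill fit.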
# Chain of Glucocorticoid receptor (Homo sapiens) (P04150 whole entry, looked up): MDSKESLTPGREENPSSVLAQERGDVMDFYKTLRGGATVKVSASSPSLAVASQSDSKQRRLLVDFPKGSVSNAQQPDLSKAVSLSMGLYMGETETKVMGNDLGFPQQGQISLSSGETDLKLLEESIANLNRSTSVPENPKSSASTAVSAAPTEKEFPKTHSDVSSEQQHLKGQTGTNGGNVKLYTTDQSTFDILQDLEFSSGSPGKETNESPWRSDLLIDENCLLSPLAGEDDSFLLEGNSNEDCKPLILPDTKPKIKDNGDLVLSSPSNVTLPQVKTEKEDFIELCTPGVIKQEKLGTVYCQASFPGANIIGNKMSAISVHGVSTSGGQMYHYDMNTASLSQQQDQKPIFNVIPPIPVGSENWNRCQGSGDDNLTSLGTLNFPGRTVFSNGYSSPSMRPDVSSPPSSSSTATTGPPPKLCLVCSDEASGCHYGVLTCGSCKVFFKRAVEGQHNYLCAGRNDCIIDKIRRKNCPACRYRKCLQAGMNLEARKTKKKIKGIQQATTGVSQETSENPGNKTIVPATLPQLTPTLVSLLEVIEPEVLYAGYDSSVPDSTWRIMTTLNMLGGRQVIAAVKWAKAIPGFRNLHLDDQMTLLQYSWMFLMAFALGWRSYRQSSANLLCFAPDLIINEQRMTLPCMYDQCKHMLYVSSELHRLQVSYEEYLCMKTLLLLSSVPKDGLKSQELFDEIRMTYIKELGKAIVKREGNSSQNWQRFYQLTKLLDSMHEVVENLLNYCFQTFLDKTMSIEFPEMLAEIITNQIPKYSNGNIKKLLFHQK
SMILES,"activity change, negative = inhibition",outcome
CC(C#N)CCC#N (stereo unspecified),-7.16% (inactive),–
Nc1cc(Cl)ccc1Cl,-2.91% (inactive),–
CCC/C=N/O,-4.84% (inactive),–
COc1c(C(C)(C)C)cc([N+](=O)[O-])c(C)c1[N+](=O)[O-],29.1% (inactive),–
C=CCOCC1CO1 (stereo unspecified),25.6% (inactive),–
c1ccoc1,8.11% (inactive),–
Clc1ccccc1,-10.1% (inactive),–
ClC(Cl)(Cl)C(Cl)(Cl)Cl,12.2% (inactive),–
CCOC(=O)C1OC1(C)c1ccccc1 (stereo unspecified),7.36% (inactive),–
ClC(Cl)C(Cl)Cl,-3.15% (inactive),–
C=CCCl,3.3% (inactive),–
Brc1cccc(-c2ccccc2)c1,3.1% (inactive),–
C=CCO,-19.6% (inactive),–
OCCCCO,-23.5% (inactive),–
Nn1cnnc1,6.53% (inactive),–
BrCCc1ccccc1,15.7% (inactive),–
Cc1ccccc1[N+](=O)[O-],-10.3% (inactive),–
CCCCOC(=O)c1ccccc1N,27.6% (inactive),–
Cc1ccc(N)c(C)c1,-13.8% (inactive),–
CN(C)C(=O)Cl,-15.6% (inactive),–
Cc1ccc(N=C=O)cc1N=C=O,–,inactive
O=C(Cl)OCc1ccccc1,13.6% (inactive),–
OCC(Cl)CCl (stereo unspecified),6.86% (inactive),–
CC(C)CON=O,-10.8% (inactive),–
CC[N+](=O)[O-],-4.24% (inactive),–
C[N+](=O)[O-],-0.33% (inactive),–
CC(C)OC(=O)Cc1ccccc1,27.4% (inactive),–
ClCC(Br)CBr (stereo unspecified),-8.01% (inactive),–

# Target: Peroxisome proliferator-activated receptor delta (Homo sapiens) (UniProt Q03181)
# Assay: qHTS assay for small molecule agonists of peroxisome proliferator-activated receptor delta signaling (AID 588534);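 note: 0% = DMSO basal wells and 100% = positive control agonist at 10 µM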
# Details: HEK293T PPARdelta-UAS-bla, beta-lactamase ratio, 18 h; series mostly up to 76.7 µM; activation: at the top concentration
# Outline: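 Agonist-mode qHTS; reporter cells, 5 hrs 37 C pre-incubation; compound titration, 18 hrs 37 C; CCF4 dye, 2 hrs RT; fluorescence read. EC50/efficacy via Hill fit.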
# Chain of Peroxisome proliferator-activated receptor delta (Homo sapiens) (Q03181 whole entry, looked up): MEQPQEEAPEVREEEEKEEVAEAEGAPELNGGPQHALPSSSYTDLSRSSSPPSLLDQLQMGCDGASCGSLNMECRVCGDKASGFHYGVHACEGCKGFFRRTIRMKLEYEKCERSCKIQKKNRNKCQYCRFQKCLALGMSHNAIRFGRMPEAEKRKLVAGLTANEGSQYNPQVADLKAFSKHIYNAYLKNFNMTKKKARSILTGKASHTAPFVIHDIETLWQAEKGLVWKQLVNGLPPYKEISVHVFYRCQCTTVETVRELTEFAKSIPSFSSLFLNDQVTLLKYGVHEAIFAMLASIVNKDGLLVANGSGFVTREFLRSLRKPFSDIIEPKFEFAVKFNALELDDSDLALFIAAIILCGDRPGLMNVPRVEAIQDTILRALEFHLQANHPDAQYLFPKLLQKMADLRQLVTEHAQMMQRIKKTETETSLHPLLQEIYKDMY
SMILES,activation,outcome
CC(C#N)CCC#N (stereo unspecified),2.96% (inactive),–
Nc1cccc(Cl)c1,0.0678% (inactive),–
COc1c(C(C)(C)C)cc([N+](=O)[O-])c(C)c1[N+](=O)[O-],8.05% (inactive),–
O=S(=O)(Cl)c1ccccc1,–,inactive
Clc1ccccc1,6.65% (inactive),–
C=CCO,6.48% (inactive),–
OCCCCO,-2.1% (inactive),–
Nn1cnnc1,-3.96% (inactive),–
BrCCc1ccccc1,-3.02% (inactive),–
Cc1ccccc1[N+](=O)[O-],6.25% (inactive),–
Clc1cc(Cl)c(Cl)c(Cl)c1,-0.109% (inactive),–
C1CC2OC2CC1C1CO1 (stereo unspecified),–,inactive
CN(C)C(=O)Cl,9.78% (inactive),–
C=CC(=O)OC,4.76% (inactive),–
OCC(Cl)CCl (stereo unspecified),8.79% (inactive),–
CC(C)CON=O,-3.07% (inactive),–
CC[N+](=O)[O-],2.1% (inactive),–
CC(C)(Cl)[N+](=O)[O-],2.52% (inactive),–
C[N+](=O)[O-],11.6% (inactive),–

# Test system: not listed separately
# Assay: qHTS assay for small molecule antagonists of peroxisome proliferator-activated receptor delta signaling (AID 588535; active = well fitted inhibition curve with a large enough effect in the signal ratio, with a control signal flat, not every such curve was filed as active; the % refers to the signal ratio;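 for max response: cells co-treated with a PPAR-delta agonist as stimulator during compound exposure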)
# Details: HEK293T PPARd-UAS-bla, beta-lactamase FRET ratio, 18 h; 460 nm channel
# Outline: (§1)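 Inhibition of PPAR-delta response element-driven beta-lactamase expression is measured in HEK293T cells exposed to a compound titration series for 18 hrs at 37 C. Half-maximal inhibition comes from Hill equation fitting.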
row,SMILES,max response
1,CC(C#N)CCC#N (stereo unspecified),27.1%
2,Nc1cccc(Cl)c1,30.4%
3,ClCc1ccccc1,-22.1%
4,O=S(=O)(Cl)c1ccccc1,7.79% and -11.8%
5,Clc1ccccc1,-34.6%
6,C/C=C/CC#N,-4.54%
7,Oc1c(Cl)cccc1Cl,38.7%
8,C=CCO,11.9%
9,OCCCCO,-23.5%
10,Nn1cnnc1,-17.8%
11,BrCCc1ccccc1,-20.6%
12,Cc1ccccc1[N+](=O)[O-],-51%
13,CCCCOC(=O)c1ccccc1N,-36.1%
14,Cc1ccc(N)c(C)c1,14.7%
15,C1CC2OC2CC1C1CO1 (stereo unspecified),13.2%
16,CN(C)C(=O)Cl,-22.3%
17,CC(=O)NNc1ccccc1,50%
18,OCC(Cl)CCl (stereo unspecified),-16%
19,CC(C)CON=O,-5.59%
20,C[N+](=O)[O-],3.34%

# Target: Peroxisome proliferator-activated receptor delta (Homo sapiens) (UniProt Q03181)
# Assay: as above
# Details: HEK293T PPARd-UAS-bla, beta-lactamase FRET ratio, 18 h; series mostly up to 76.7 µM; activity change, negative = inhibition: at the top concentration
# Outline: as §1
SMILES,"activity change, negative = inhibition",outcome
CC(C#N)CCC#N (stereo unspecified),6.87% (inactive),–
Nc1cccc(Cl)c1,-20.8% (inactive),–
ClCc1ccccc1,-20.6% (inactive),–
O=S(=O)(Cl)c1ccccc1,–,inactive
Clc1ccccc1,-15.5% (inactive),–
C/C=C/CC#N,-6.15% (inactive),–
Oc1c(Cl)cccc1Cl,-4.37% (inactive),–
C=CCO,3.72% (inactive),–
OCCCCO,-16.3% (inactive),–
Nn1cnnc1,-2.39% (inactive),–
BrCCc1ccccc1,-34.1% (inactive),–
Cc1ccccc1[N+](=O)[O-],-23.1% (inactive),–
CCCCOC(=O)c1ccccc1N,-34.5% (inactive),–
Cc1ccc(N)c(C)c1,-7.62% (inactive),–
C1CC2OC2CC1C1CO1 (stereo unspecified),-18.7% (inactive),–
CN(C)C(=O)Cl,-33.9% (inactive),–
CC(=O)NNc1ccccc1,-8.85% (inactive),–
OCC(Cl)CCl (stereo unspecified),-20.8% (inactive),–
CC(C)CON=O,-20.1% (inactive),–
C[N+](=O)[O-],-7.42% (inactive),–

# Target: Peroxisome proliferator-activated receptor gamma (Homo sapiens) (UniProt P37231)
# Assay: qHTS assay for small molecule agonists of peroxisome proliferator-activated receptor gamma signaling (AID 588536; active = well fitted curve in the direction sought with a large enough effect in the signal ratio, with a control signal flat, not every such curve was filed as active; the % refers to the signal ratio;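 note: 0% = DMSO basal wells and 100% = rosiglitazone at 2 µM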)
# Details: HEK293 PPARg-UAS-bla, beta-lactamase ratio, 16 h, percent of rosiglitazone response, DMSO as zero; series mostly up to 76.7 µM; activation: at the top concentration
# Outline: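 Beta-lactamase reporter read-out: CCF4 fluorescence (ex 405, em 460/530 nm) after 2 h at RT. HEK293 GeneBLAzer cells were treated for 16 h at 37 C. Hill fits gave EC50 and efficacy versus 2 uM rosiglitazone (100%) and DMSO (0%).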
# Chain of Peroxisome proliferator-activated receptor gamma (Homo sapiens) (P37231 whole entry, looked up): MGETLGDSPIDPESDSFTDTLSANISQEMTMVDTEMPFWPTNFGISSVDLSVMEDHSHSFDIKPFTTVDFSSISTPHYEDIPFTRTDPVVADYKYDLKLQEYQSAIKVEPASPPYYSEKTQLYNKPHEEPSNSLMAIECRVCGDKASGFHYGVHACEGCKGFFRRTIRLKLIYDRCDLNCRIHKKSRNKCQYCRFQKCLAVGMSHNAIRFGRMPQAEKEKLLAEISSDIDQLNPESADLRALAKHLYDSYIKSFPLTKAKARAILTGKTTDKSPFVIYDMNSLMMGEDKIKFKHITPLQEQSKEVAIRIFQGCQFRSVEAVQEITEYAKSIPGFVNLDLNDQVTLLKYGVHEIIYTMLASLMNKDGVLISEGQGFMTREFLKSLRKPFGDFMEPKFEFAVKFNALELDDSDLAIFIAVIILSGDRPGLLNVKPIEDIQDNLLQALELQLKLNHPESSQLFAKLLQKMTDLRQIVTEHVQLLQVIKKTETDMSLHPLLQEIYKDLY
SMILES,activation,outcome
CC(C#N)CCC#N (stereo unspecified),1.77% (inactive),–
Nc1cccc(Cl)c1,-1.45% (inactive),–
ClCc1ccccc1,-0.14% (inactive),–
CCC/C=N/O,0.986% (inactive),–
COc1c(C(C)(C)C)cc([N+](=O)[O-])c(C)c1[N+](=O)[O-],5.49% (inactive),–
O=S(=O)(Cl)c1ccccc1,–,inactive
C=CCOCC1CO1 (stereo unspecified),-3.09% (inactive),–
Clc1ccccc1,8.79% (inactive),–
ClC(Cl)(Cl)C(Cl)(Cl)Cl,-1.58% (inactive),–
CCOC(=O)C1OC1(C)c1ccccc1 (stereo unspecified),3.2% (inactive),–
C/C=C/CC#N,0.496% (inactive),–
ClC(Cl)C(Cl)Cl,-3.37% (inactive),–
C=CCCl,2.67% (inactive),–
OCCCCO,1.64% (inactive),–
BrCCc1ccccc1,0.264% (inactive),–
Cc1ccccc1[N+](=O)[O-],1.04% (inactive),–
C1CC2OC2CC1C1CO1 (stereo unspecified),–,inactive
CN(C)C(=O)Cl,3.81% (inactive),–
CC(=O)NNc1ccccc1,-9.72% (inactive),–
Cc1ccc(N=C=O)cc1N=C=O,–,inactive
O=C(Cl)OCc1ccccc1,1.44% (inactive),–
CCN(CC)N=O,2.18% (inactive),–
OCC(Cl)CCl (stereo unspecified),0.38% (inactive),–
CC(C)CON=O,-0.574% (inactive),–
CC[N+](=O)[O-],-0.95% (inactive),–
CC(C)(Cl)[N+](=O)[O-],2.37% (inactive),–
CC(C)OC(=O)Cc1ccccc1,-3.12% (inactive),–

# Target: Peroxisome proliferator-activated receptor gamma (Homo sapiens) (UniProt P37231)
# Assay: qHTS assay for small molecule antagonists of peroxisome proliferator-activated receptor gamma signaling (AID 588537; active = well fitted inhibition curve with a large enough effect in the signal ratio, with a control signal flat, not every such curve was filed as active; the % refers to the signal ratio;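 note: reporter cells co-stimulated with 50 nM rosiglitazone agonist during compound treatment; % of control where 0% means no effect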)
# Details: HEK293 PPARg-UAS-bla, beta-lactamase ratio, antagonist mode; series mostly up to 76.8 µM; activity, negative = inhibition: at the top concentration
# Outline: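 Compounds are tested as concentration series for inhibition of rosiglitazone-driven (50 nM) reporter expression in GeneBLAzer PPAR-gamma-UAS-bla HEK293 cells. After 16 h at 37 C, CCF4 substrate is added for 2 h at room temperature and blue/green fluorescence is measured.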
row,SMILES,"activity, negative = inhibition"
1,CC(C#N)CCC#N (stereo unspecified),-13.1% (inactive)
2,CCC/C=N/O,-4.04% (inactive)
3,COc1c(C(C)(C)C)cc([N+](=O)[O-])c(C)c1[N+](=O)[O-],7.14% (inactive)
4,O=S(=O)(Cl)c1ccccc1,-5.38% (inactive)
5,c1ccoc1,1.6% (inactive)
6,Clc1ccccc1,-2.8% (inactive)
7,ClC(Cl)(Cl)C(Cl)(Cl)Cl,-8.52% (inactive)
8,CCOC(=O)C1OC1(C)c1ccccc1 (stereo unspecified),2.51% (inactive)
9,C=CCCl,5.34% (inactive)
10,OCCCCO,2.2% (inactive)
11,Nn1cnnc1,10.9% (inactive)
12,Cc1ccccc1[N+](=O)[O-],10.2% (inactive)
13,Cc1ccc(N)c(C)c1,-5.61% (inactive)
14,C1CC2OC2CC1C1CO1 (stereo unspecified),-6.89% (inactive)
15,CN(C)C(=O)Cl,-3.97% (inactive)
16,Cc1ccc(N=C=O)cc1N=C=O,12.5% (inactive)
17,C=CC(=O)OC,-13.1% (inactive)
18,CCN(CC)N=O,-12.5% (inactive)
19,OCC(Cl)CCl (stereo unspecified),-6.66% (inactive)
20,CC[N+](=O)[O-],3.01% (inactive)
21,CC(C)(Cl)[N+](=O)[O-],-6.02% (inactive)
22,C[N+](=O)[O-],-1.15% (inactive)
